# Laboratory results as given in PubChem BioAssay AID1259418 (Broad Institute, 2018).
# The campaign covered roughly 3,400 compounds. About 840 (25%) were called active. Another 11% or so got no clear call; they are omitted.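 The calls were made as follows: active = fitted half-maximal concentration of signal decrease at or below twice the sample's top tested concentration; inconclusive = flat curve between -70 and -30 percent, or poor fit; inactive = flat within 30 percent, signal rise, or potency above limit.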 A selection follows. Results with a measured potency or affinity are listed apart.
# Test: inhibitors of Toxoplasma growth in IFN-γ-primed HeLa – cell-based, ME49Luc, luciferase, 72 h, dose response (AID 1259418)
# Settings: T. gondii ME49Luc in IFN-y HeLa, stronger effect = lower value, -100% = high-dose IFN-γ control wells; at 19.5 µM unless noted
row,Structure (SMILES),max activity
1,Cc1ccccc1-c1nc(CN2CCN(C(=O)Nc3cccc(Cl)c3)CC2)c(C)o1,10.5% [at 5 µM] (inactive)
2,Cc1ccc(-c2nc3c(s2)CN(C(=O)Nc2cccc(C)c2C)CC3)cc1,22.5% [at 5 µM] (inactive)
3,CC(=O)NCCNC(=O)CC1Nc2c3ccccc3nc(=S)n2C1=O (stereo not given),32% (inactive)
4,COc1ccccc1CNc1nc(-c2ccc(Cl)cc2)nc2ccccc12,9.39% [at 0.35 µM] (inactive)
5,Cc1oc(-c2ccccc2)nc1Cn1nnc(-c2nc(-c3cccc(Br)c3)no2)c1C,5.37% [at 0.16 µM] (inactive)
6,Cc1nc(CCNC(=O)C2CCN(S(=O)(=O)c3cccc(Cl)c3C)CC2)cs1,-10.4% [at 5 µM] (inactive)
7,CCCCc1ccc(Nc2ncnc3c2cnn3-c2ccc(OC)cc2)cc1,8.01% [at 5 µM] (inactive)
8,Cc1cccc(C)c1NC(=O)CN1CCC2(CC1)N=C(c1cccc(F)c1)C(=O)N2,21.4% [at 0.35 µM] (inactive)
9,COc1cc(NC(=O)COc2nc(C)nc3ccccc23)cc(OC)c1OC,39.1% [at 0.35 µM] (inactive)
10,O=S(=O)(c1ccccc1F)N1CCC(c2nc3ccc(-c4ccncc4)cn3n2)CC1,-8.38% [at 0.16 µM] (inactive)
11,CC(C)NC(=O)N1CC(=O)N2[C@H](CO)[C@H](c3ccc(/C=C/c4ccccc4)cc3)[C@@H]2C1,15.1% (inactive)
12,O=C(C1CCOCC1)N1CC(=O)N2[C@@H](CO)[C@H](c3ccc(/C=C/c4ccccc4)cc3)[C@@H]2C1,16.6% (inactive)
13,CC(C)c1ccc(-c2nc3c([nH]2)c(=O)n(C)c(=O)n3C)cc1,36.8% (inactive)
14,COc1ccc(-c2nc(N3CCN(c4ccccc4OC)CC3)c3ccccc3n2)cc1,-19.4% [at 0.35 µM] (inactive)
15,COc1ccc(-c2nc(N3CCN(c4ccccc4F)CC3)c3ccccc3n2)cc1,-17% [at 0.35 µM] (inactive)
16,COc1ccc(CCNc2ncnc3c2cnn3-c2ccc(C)cc2C)cc1OC,-45% [at 0.16 µM] (inactive)
17,CCc1nc(OCC(=O)Nc2ccc(F)cc2)c2ccccc2n1,24.6% [at 0.35 µM] (inactive)
18,COc1ccc(-c2nc(Cn3c(=O)c4c(C)cc(C)nc4n(-c4ccccc4)c3=O)c(C)o2)cc1OC,-11.3% [at 1.35 µM] (inactive)
19,COc1ccc(NC(=O)CN2CCC3(CC2)N=C(c2ccc(Cl)cc2)C(=O)N3)cc1,-12.9% [at 0.68 µM] (inactive)
20,Cc1ccc(NC(=O)CN2CCC3(CC2)N=C(c2cccc(F)c2)C(=O)N3)cc1F,-40.4% (inactive)
